In publication PMC5540273 (PLoS ONE, 2017):

What was measured:
Conditions in all cases: concentration: 1 μM, replicates: in singlicate; n = 1
MLK1 = system: T1, MLK1
T1 construct: gene MAP3K9

MLK2 = system: MLK2
MLK3 = system: MLK3
MRCKA = system: MRCKA
MRCKB = system: T2, MRCKB
T2 construct: gene CDC42BPB

MST1R = system: MST1R
MST1 = system: T3, MST1
T3 construct: gene STK4

MST2 = system: T4, MST2
T4 construct: gene STK3

MST3 = system: T5, MST3
T5 construct: gene STK24

MST4 = system: MST4
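Further: KINOMEscan kinase panel screen.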

| SMILES | %Inh (MLK1) [%] | %Inh (MLK2) [%] | %Inh (MLK3) [%] | %Inh (MRCKA) [%] | %Inh (MRCKB) [%] | %Inh (MST1R) [%] | %Inh (MST1) [%] | %Inh (MST2) [%] | %Inh (MST3) [%] | %Inh (MST4) [%] |
| --- | --- | --- | --- | --- | --- | --- | --- | --- | --- | --- |
| CCNc1nccc(-c2c(-c3ccc(F)cc3)ncn2C2CCN(C)CC2)n1 | 0 | 7 | 0 | 0 | 0 | 0 | 0 | 38 | 21 | 0 |
| c1ccc(Oc2ccc(Nc3ccnc4cc(-c5ccc(CN6CCCCC6)o5)ccc34)cc2)nc1 [GW567143] | 2 | 14 | 0 | 13 | 0 | 29 | 20 | 0 | 4 | 0 |
| COC(=O)Nc1nc2ccc(Oc3ccc(CC(=O)Nc4cc(C(F)(F)F)ccc4F)cc3)cc2[nH]1 [GW680903] | 0 | 0 | 0 | 39 | 0 | 34 | 0 | 0 | 4 | 0 |
| Cn1cc(-c2ccc3c(c2)CCN3C(=O)Cc2cc(F)cc(C(F)(F)F)c2)c2c(N)ncnc21 [GSK2635225] | 78 | 42 | 72 | 5 | 0 | 19 | 39 | 10 | 0 | 0 |
| COc1ccc(C2=C(Nc3cccc(O)c3)C(=O)NC2=O)cc1 [SB-390766] | 0 | 0 | 0 | 0 | 2 | 100 | 7 | 100 | 0 | 0 |
| Cl.N#CCc1ccc(Nc2nccc(Nc3ccc(Oc4ccccc4)cc3)n2)cc1 [GW639905] | 0 | 0 | 0 | 6 | 0 | 2 | 20 | 0 | 0 | 0 |
| CN1CCN(Cc2ccc(NC(=O)Nc3ccc(N(C)c4ccnc(Nc5ccc(CS(C)(=O)=O)cc5)n4)cc3)cc2)CC1.Cl [GW827654] | 14 | 24 | 0 | 15 | 30 | 92.7 | 61 | 99 | 68 | 83 |
| Cc1cccc(Nc2nc(NCCN)ncc2C(N)=O)c1 [GSK1292139] | 85 | 0 | 61 | 2 | 0 | 14 | 35 | 38 | 23 | 23 |
| CN(c1ccc(NC(=O)Nc2cccc(Cl)c2)cc1)c1ccnc(N)n1.Cl [GW830707] | 0 | 7 | 0 | 0 | 17 | 22 | 0 | 11 | 0 | 16 |
| COc1cccc(C2=C(Nc3cccc(O)c3)C(=O)NC2=O)c1 [SB-390771] | 21 | 0 | 4 | 18 | 0 | 0 | 13 | 12 | 0 | 7 |
| CN(C)CCOc1ccc(-c2cc(-c3ccc(Cl)c(O)c3)c(-c3ccncc3)[nH]2)cc1.Cl.Cl [SB-684387] | 0 | 0 | 0 | 8 | 5 | 34 | 0 | 17 | 0 | 0 |
| Cl.Cl.NCC(NC(=O)c1cc(-c2cccnc2)c(-c2ccnc3[nH]ccc23)s1)c1ccccc1 (stereo not drawn) [GSK1323434] | 0 | 0 | 48 | 39 | 35 | 84 | 0 | 8 | 0 | 15 |
| CS(=O)(=O)c1cccc(CNc2nc(Nc3ccc4c(c3)CCC(=O)N4)ncc2C(F)(F)F)c1 | 99.7 | 93.9 | 96.4 | 0 | 0 | 1 | 0 | 11 | 0 | 25 |
| O=C(Nc1n[nH]c2nc(-c3ccccc3)ccc12)C1CC1 [SB-708999] | 0 | 11 | 5 | 8 | 0 | 0 | 3 | 0 | 3 | 41 |
| Cn1cc(-c2cnc(N)c3c(-c4ccc5c(c4)CCN5C(=O)Cc4ccccc4)csc23)cn1 [GSK2593074] | 14 | 25 | 14 | 10 | 10 | 12 | 97.8 | 100 | 7 | 33 |
| Nc1ncc(-c2ccc3nccc(-c4ccncc4)c3c2)cc1S(=O)(=O)N1CCCCC1 [GSK1693850] | 0 | 0 | 7 | 12 | 0 | 35 | 8 | 25 | 29 | 0 |
| O=C(Nc1n[nH]c2cc(-c3cccs3)ccc12)C1CC1 [SB-731284] | 0 | 27 | 0 | 0 | 0 | 0 | 10 | 0 | 7 | 39 |
| Cc1ccc(C)c(NC(=O)Nc2ccc(C)c(-c3ccc(C(=O)Nc4ccncc4)cc3)c2)c1 [GSK1398473] | 0 | 0 | 0 | 24 | 21 | 26 | 0 | 34 | 0 | 0 |
| CCNC(=O)/C=C/c1n[nH]c2cc(Sc3ccccc3C(=O)NC)ccc12 | 7 | 7 | 0 | 0 | 48 | 8 | 0 | 0 | 30 | 0 |
| CC(=O)Nc1cn2nc(Oc3cccc(NC(=O)c4cccc(C(F)(F)F)c4)c3)ccc2n1 | 2 | 23 | 6 | 7 | 0 | 0 | 27 | 0 | 1 | 0 |
| Cc1ccc(NC(=O)c2ccc(Cl)c(Cl)c2)cc1-c1ccc(C(=O)Nc2ccncc2)cc1 [GSK1398460] | 7 | 16 | 20 | 25 | 32 | 31 | 8 | 0 | 6 | 0 |
| Cc1cccc(Nc2nc(N[C@H]3CCCC[C@H]3N)ncc2C(N)=O)c1.Cl [GSK986310] | 85 | 40 | 76 | 13 | 0 | 44 | 34 | 0 | 52 | 34 |
| Cc1cc(-c2c(-c3ccc(F)cc3)ncn2CCCN2CCOCC2)nc(N)n1 [SB-222517] | 5 | 49 | 0 | 0 | 20 | 18 | 13 | 20 | 5 | 1 |

| SMILES | %Inh (MLK1) [%] | %Inh (MLK2) [%] | %Inh (MLK3) [%] | %Inh (MRCKA) [%] | %Inh (MRCKB) [%] | %Inh (MST1R) [%] | %Inh (MST1) [%] | %Inh (MST2) [%] | %Inh (MST3) [%] | %Inh (MST4) [%] |
| --- | --- | --- | --- | --- | --- | --- | --- | --- | --- | --- |
| Cc1ccc(NC(=O)c2ccnc(N3CCCCC3)c2)cc1-c1ccc(C(=O)NCC2CC2)cc1 [GW775610] | 0 | 0 | 4 | 0 | 9 | 4 | 13 | 32 | 30 | 0 |
| Cc1cc(-c2ccnc(Nc3cccc(C#N)c3)n2)cc(C)c1O [GSK1440913] | 66 | 0 | 36 | 5 | 0 | 0 | 0 | 9 | 6 | 9 |
| Nc1cccc(-c2ccc3c(N)n[nH]c3c2)c1 [GSK2193613] | 10 | 100 | 19 | 0 | 0 | 26 | 6 | 17 | 21 | 0 |
| Fc1cc(Cl)ccc1Nc1ccnc2cc(-c3ccc(CN4CCSCC4)o3)ccc12 [GW560106] | 14 | 0 | 13 | 0 | 4 | 31 | 30 | 0 | 0 | 0 |
| Cn1cc(-c2ccc3c(c2)CCN3C(=O)Cc2cc(F)cc(F)c2F)c2c(N)ncnc21 [GSK2634140] | 38 | 0 | 54 | 0 | 0 | 43 | 85 | 42 | 4 | 0 |
| Cc1ccc(-c2ccc3occ(-c4ccc(S(C)=O)cc4)c3c2)nn1 (stereo not drawn) | 0 | 10 | 0 | 0 | 0 | 0 | 0 | 0 | 0 | 0 |
| Cc1ccccc1CC(=O)N1CCc2cc(-c3cn(C)c4ncnc(N)c34)ccc21 [GSK2603346] | 7 | 0 | 18 | 0 | 0 | 46 | 97 | 0 | 46 | 54 |
| O=C1NC(=O)C(c2ccccc2Cl)=C1Nc1cccc(Cl)c1 [SB-342409] | 0 | 28 | 0 | 11 | 14 | 0 | 3 | 8 | 0 | 0 |
| CN(C)CCNS(=O)(=O)c1ccc(-c2ccnc3[nH]ccc23)cc1 [GSK977620] | 3 | 24 | 0 | 4 | 46 | 27 | 17 | 9 | 0 | 0 |
| CCn1c(-c2nonc2N)nc2c(-c3ccccc3)ncc(OCCCN)c21.O=C(O)C(F)(F)F.O=C(O)C(F)(F)F [GSK260205] | 0 | 0 | 0 | 99.9 | 99.3 | 45 | 52 | 0 | 38 | 71 |
| COc1cccc2c(-c3ccncc3)c(-c3ccc(F)cc3)nn12 [GW468513] | 0 | 1 | 4 | 60 | 67 | 15 | 31 | 0 | 0 | 0 |
| CN(c1ccc(NC(=O)N2CCN(CCCN3CCOCC3)CC2)cc1)c1ccnc(Nc2ccc(CS(C)(=O)=O)cc2)n1.Cl [GW830899] | 13 | 29 | 1 | 19 | 15 | 0 | 0 | 0 | 0 | 0 |
| COc1cccc(-c2nc(-c3ccccc3)[nH]c2-c2ccncc2)c1 [SB-610250] | 0 | 0 | 0 | 41 | 0 | 23 | 8 | 0 | 0 | 0 |
| CC(C)NCC(Cc1ccccc1)NC(=O)c1cc(Br)c(-c2ccnc3[nH]ccc23)s1.Cl.Cl (stereo not drawn) [GSK1383281] | 4 | 0 | 0 | 25 | 89 | 43 | 0 | 0 | 0 | 26 |
| CCOc1nccc(-c2c(-c3ccc(F)cc3)ncn2C2CCNCC2)n1 [SB-249175] | 3 | 14 | 15 | 0 | 26 | 0 | 0 | 0 | 13 | 11 |
| CC(C)(C)c1ccc(C(=O)Nc2cn3cc(-n4ccnc4)ccc3n2)cc1 | 18 | 0 | 0 | 28 | 0 | 28 | 7 | 3 | 0 | 0 |
| CNc1nccc(-c2ccc3c(N)n[nH]c3c2)n1 [GSK2206003] | 4 | 0 | 10 | 0 | 0 | 10 | 30 | 0 | 13 | 0 |
| CN(C)c1ncnc2nc[nH]c12 [SKF-31736] | 0 | 0 | 0 | 11 | 0 | 0 | 0 | 0 | 19 | 1 |
| COc1cc(Nc2nccc(N3CCC(NS(=O)(=O)c4ccc(NC(C)=O)cc4)CC3)n2)cc(OC)c1OC [GSK1379825] | 52 | 0 | 51 | 92.3 | 80 | 13 | 0 | 19 | 0 | 0 |
| NCCC(NC(=O)c1cc(Br)c(-c2ccnc3[nH]ccc23)s1)c1ccccc1.O=C(O)C(F)(F)F.O=C(O)C(F)(F)F (stereo not drawn) [GSK1307810] | 0 | 0 | 0 | 86 | 99.1 | 29 | 0 | 4 | 11 | 23 |
| COc1cccc(NC(=O)NCCNc2ccnc(Nc3ccc(F)cc3)n2)c1 [GSK1379879] | 0 | 0 | 0 | 34 | 3 | 37 | 0 | 15 | 0 | 0 |
| COc1cc(Nc2nccc(N3CCC(NC(=O)Nc4ccc5c(c4)OCO5)C3)n2)cc(OC)c1OC (stereo not drawn) [GSK1379766] | 36 | 0 | 46 | 11 | 0 | 39 | 0 | 32 | 0 | 0 |
